Results filed as inconclusive are left out. Unmarked numbers belong to inactive results. Calls of active or inactive are those of the source. The call rests on the fitted dose curve; in most records, active means well fitted inhibition curve with a large enough effect; inconclusive means small, poorly fitted or top-dose-only effect; inactive means flat fitted curve, though single readings scatter.

Assay [1] deals with PC15. Put plainly: qHTS profiling for inhibitors of Plasmodium falciparum proliferation (AID 504749). The settings on record: P. falciparum in erythrocytes, SYBR Green DNA, 72 h; series mostly up to 28.7 µM. Put shortly:
(§1)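 Parasite proliferation within erythrocytes, 72 h exposure. Endpoint: SYBR Green I fluorescence after overnight lysis at room temperature. Controls: 0.29 uM artemisinin, DMSO.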
Background: qHTS replaces the single test concentration by a dilution series.

The subject of assay [2] is PC26. The description is as above. Particulars: P. falciparum in erythrocytes, SYBR Green DNA, 72 h; series mostly up to 28.7 µM. The method in brief:
as §1

In assay [3] the test system is PC49. The description is as above. Particulars: P. falciparum in erythrocytes, SYBR Green DNA, 72 h; series mostly up to 28.7 µM. The method in brief:
as §1

Assay [4] deals with SC27B. The description is as above. Particulars: P. falciparum in erythrocytes, SYBR Green DNA, 72 h; series mostly up to 28.7 µM. The method in brief:
as §1

For assay [5], the system named is TAB109. The description is as above. Particulars: P. falciparum in erythrocytes, SYBR Green DNA, 72 h; series mostly up to 28.7 µM. The method in brief:
as §1

The subject of assay [6] is TAB113. Described as above. Particulars: P. falciparum in erythrocytes, SYBR Green DNA, 72 h; series mostly up to 28.7 µM. Put shortly: as §1
For assay [7], the system named is TAB165. Described as above. The settings on record: P. falciparum in erythrocytes, SYBR Green DNA, 72 h; series mostly up to 28.7 µM. The method in brief: as §1
For assay [8], the system named is W2. The description is as above. Particulars: P. falciparum in erythrocytes, SYBR Green DNA, 72 h; series mostly up to 28.7 µM. The method in brief: as §1
Assay [9] deals with CRL-7250. Put plainly: Cytotoxic Profiling of Annotated Libraries Using Quantitative High-Throughput Screening (AID 1296008). On max response: on the % scale 0 is the no-effect control and ±100 the full control effect. Particulars: Five cell lines viability, CellTiter-Glo ATP luminescence, 48-72 h; max response: active compounds read low. The method in brief: (§2)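 Compounds were pin-transferred onto cells and incubated 48 or 72 hr at 37 degree Celsius, 95% humidity. CellTiter-Glo was added, plates sat 10 min at room temperature, then ATP-coupled luminescence was imaged as the viability read-out.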

Assay [10] has as its system HEK293. Described as above. Particulars: Five cell lines viability, CellTiter-Glo ATP luminescence, 48-72 h; max response: active compounds read low. Put shortly: as §2
Background: ATP-based viability assays read luminescence as a measure of living cells.
Further: nearly all actives have a fitted effect of over 60% in size.
Potency means the concentration at half of the fitted maximal effect.

As to `CCN(Cc1ccncc1)C(=O)C(CO)c1ccccc1` (centres undefined), the Potency entry in assay [1], in assay [2], in assay [3], in assay [4], in assay [5] and in assay [6] was “inactive” in each case. Also, the Potency entry in [7] and in assay [8] was “inactive” in each case. For the same molecule, the results for the max response in [9] and in assay [10] were -20.8% and -10.1%, respectively.

`NC/C=C/C(=O)O`: the Potency entry in assay [1], in assay [2], in [3], in assay [4], in [5] and in assay [6] was “inactive” each time. Moreover, the Potency result in [7] and in assay [8] was “inactive” throughout. Also, the max response in [9] was -5.1%. In addition, the call in assay [10] was inactive.

In the case of `CCCN(CCC)CCc1cccc2c1CC(=O)N2`, the Potency result in assay [1], in assay [2], in assay [3], in assay [4], in assay [5] and in assay [6] was “inactive” each time. Also, the Potency entry in [7] and in [8] was “inactive” throughout. Moreover, the max response in [9] is 1.13%. In addition, in [10], the molecule was classed as inactive.

Regarding `CN=C(NC#N)NCCSCc1nc[nH]c1C`, the Potency entry in [1], in [2], in assay [3], in [4], in assay [5] and in [6] was “inactive” throughout. For the same molecule, the Potency result in [7] and in assay [8] was “inactive” each time. Also, the molecule was classed as inactive in [9] and in assay [10].

Turning to `NC(=O)N1c2ccccc2C=Cc2ccccc21`, the Potency result in assay [1], in [2], in assay [3], in assay [4], in assay [5] and in assay [6] was “inactive” in each case. Further, the Potency result in assay [7] and in [8] was “inactive” throughout. The outcome in assay [9] was inactive. Also, the max response in assay [10] is 2.7%.

Take `CCO/C([O-])=N/c1c[n+](N2CCOCC2)no1`: the Potency entry in assay [1], in assay [2], in assay [3], in assay [4], in assay [5] and in [6] was “inactive” in each case. For the same molecule, the Potency entry in assay [7] and in assay [8] was “inactive” throughout. In assay [9], the result was inactive. In addition, in [10], the max response was -1.87%.

As for `Cc1ccc(S(=O)(=O)NC(=O)NN2CCCCCC2)cc1`, the Potency entry in [1], in [2], in assay [3], in [4], in [5] and in assay [6] was “inactive” in each case. The Potency entry in assay [7] and in assay [8] was “inactive” throughout. Further, the call in assay [9] was inactive. Moreover, in assay [10], the max response was -0.0062%.

In the case of `O=C1CC2(CCCC2)CC(=O)N1CCCCN1CCN(c2ncccn2)CC1`, the Potency entry in assay [1], in [3], in assay [4], in assay [5], in assay [6] and in assay [7] was “inactive” throughout. In [9], the call was inactive. Further, the max response in [10] was -2.12%.

For `Nc1ncn([C@@H]2O[C@H](CO)[C@@H](O)[C@H]2O)c(=O)n1`, the Potency entry in [1], in [2], in [3], in assay [4], in [5] and in assay [6] was “inactive” throughout. Moreover, the Potency entry in assay [7] and in assay [8] was “inactive” in each case. Also, the results for the Potency in assay [9] and in assay [10] were 7.5 µM (active) and 3.35 µM (active), respectively.

Consider `CCN1CCC[C@H]1CNC(=O)c1c(O)c(Cl)cc(Cl)c1OC`, for which the Potency entry in [1], in assay [2], in assay [3], in [4], in [5] and in assay [6] was “inactive” each time. In addition, the Potency result in [7] and in assay [8] was “inactive” throughout. The outcome in [9] and in assay [10] was inactive.

As to `COC(=O)[C@@H](N)Cc1ccc(O)c(O)c1`, the Potency entry in [1], in assay [2], in assay [3], in assay [4], in [5] and in assay [7] was “inactive” throughout. The max response is 0.35% in assay [9] and -4.7% in assay [10].

Regarding `NC(=O)c1ncn([C@@H]2O[C@H](CO)[C@@H](O)[C@H]2O)c1O`, the Potency entry in [1], in [2], in assay [3], in [4], in assay [5] and in [6] was “inactive” each time. Further, the Potency result in [7] and in [8] was “inactive” throughout. Besides, the values for the max response in assay [9] and in [10] were -24.9% and 3.19%, respectively.

For `Cc1cc(C)c(/C=C2\C(=O)Nc3ccccc32)[nH]1`, the Potency result in assay [1], in assay [2], in assay [3], in assay [4], in [5] and in assay [6] was “inactive” in each case. The Potency entry in assay [7] and in [8] was “inactive” throughout. In assay [9], the max response was -6.15%. In addition, the result in [10] was inactive.

`Cc1scc2c1N(C(=O)CN1CCN(C)CC1)c1ccccc1NC2=O`: the Potency entry in [1], in assay [2], in assay [3], in [4], in assay [5] and in assay [6] was “inactive” in each case. For the same molecule, the Potency result in [8] was “inactive”. Moreover, the max response in [9] is -1.88%; in [10], -0.369%.

In the case of `C[N+](C)(C)CCOC(N)=O`, the Potency entry in assay [1], in assay [2], in assay [3], in assay [4], in [5] and in assay [6] was “inactive” each time. In addition, the Potency entry in assay [7] and in assay [8] was “inactive” in each case. For the same molecule, the max response in assay [9] was 1.41%. Also, in assay [10], the call was inactive.

Regarding `CC(=O)Nc1nnc(S(N)(=O)=O)s1`, the Potency result in [1], in assay [2], in assay [3], in [4], in [5] and in assay [6] was “inactive” in each case. The Potency result in assay [7] and in assay [8] was “inactive” each time. The outcome in assay [9] was inactive. Also, the max response in [10] was 3.96%.

For the molecule `CC(C)NNC(=O)c1ccncc1`, the Potency result in assay [1], in [2], in assay [3], in assay [4], in [6] and in assay [7] was “inactive” throughout. Besides, the Potency entry in assay [8] is “inactive”. The max response was -3.48% in assay [9] and -10.4% in assay [10].

On to `CN(C)CC[C@@H](c1ccc(Br)cc1)c1ccccn1`, for which, in assay [4], the Potency entry was “inactive”. Moreover, the Potency in assay [8] was 0.849 µM (active).

Take `CN1CCN(CC(=O)N2c3ccccc3C(=O)Nc3cccnc32)CC1`: the Potency entry in assay [1], in assay [2], in [3], in [4], in assay [5] and in [6] was “inactive” each time. Further, the Potency result in [7] and in assay [8] was “inactive” throughout.

Turning to `CC(C)COCC(CN(Cc1ccccc1)c1ccccc1)N1CCCC1` (centres undefined), the Potency result in [3], in assay [4], in assay [5] and in [6] was “inactive” in each case. Further, in [10], the Potency is 18.8 µM (active).

(Values after PubChem BioAssay (NCATS).)
